This is an account of results in PubChem BioAssay.

A short description of assay [1]: stimulators of nuclear beta-catenin in C2C12, primary screen, imaging, WNT3A-conditioned medium, mouse C2C12, NPC library (AID 1117326; in the data active = nuclear beta-catenin stimulation mostly above about 4.2%, no sharp cut-off; inactive = mostly below about 10%). The note with it: stronger effect = higher value.
Assay [2] can be described thus: stimulators of insulin release from INS-1E, primary screen, cell-based, 5 mM glucose, NPC library (AID 1117329;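 active = compound raises insulin release from rat beta cells at 5 mM glucose, no numeric limit stated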). The note with it: rat INS-1E insulin secretion, at 10 µM, stronger effect = higher value.
The nature of assay [3]: growth inhibition of GSK3B-pretreated HCT116 cells – cell-based, CellTiter-Glo, 0.2 to 20 µM (AID 1117336;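 active = compounds lowering colon cancer cell viability after pretreatment blocking the GSK3B kinase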). The note with it: HCT116 viability after GSK3B inhibitor, at 20 µM, stronger effect = higher value. Background: Cellular ATP, detected with luciferase, serves as a proxy for viable cell number.
A short description of assay [4]: inhibition of endothelial tube formation, primary screen, imaging, VEGF stimulated, CD31 staining, tube area, NPC library (AID 1117340;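 active = compound that reduces growth-factor-driven endothelial tube area in a mixed cell culture, no cutoff stated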). The note with it: VEGF-stimulated ADSC/ECFC co-culture, at 10 µM, stronger effect = higher value.
Assay [5] in a line: glucagon-like peptide 1 release enhancers, primary assay, NCI-H716 cell line, NPC library (AID 1117341;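 active = compound raises GLP1 secretion from the human gut endocrine cells, with no numeric limit stated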). Particulars: NCI-H716 cells, at 10 µM, stronger effect = higher value.
A short description of assay [6]: HCT116 colon cancer cell growth inhibition, primary screen, CellTiter-Glo luminescence, NPC library (AID 1117342;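 active = compounds that lower survival of HCT116 colon cancer cells in the luminescence readout, no numeric limit stated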). Particulars: at 20 µM (top of the series).
Assay [7] can be described thus: CellTiter-Glo luminescent readout of SW480 viability loss, NPC library primary (AID 1117343;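 active = compounds that lower viability of the colon cancer cells in the luminescence readout, with no numeric limit stated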). The note with it: CellTiter-Glo luminescence; at 20 µM (top of the series) unless noted.
A short description of assay [8]: decreased DLD-1 cellular survival, CellTiter-Glo luminescent readout, NPC compound collection, primary HTS (AID 1117346;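 active = compounds that lower survival of DLD-1 colon cancer cells in the luminescence readout, no cutoff given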). The note with it: DLD-1 viability, CellTiter-Glo luminescence; at 20 µM (top of the series).
A short description of assay [9]: sensitizers of A549 cells to miR-34 induction, primary screen, imaging, A549 dox-inducible miR-34, nuclei and caspase counts (AID 1347080). The note with it: A549 miR-34 inducible, Hoechst nuclei count, 48 h.
A short description of assay [10]: survival rescue of mitochondrial mutant cells in low glucose, primary screen, MELAS cybrids, Rieske KO mouse fibroblasts, CellTiter-Glo (AID 1508586;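 active = mean z-score across replicates of 1.96 or higher in either the MELAS or the Rieske mutant cell line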;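 also: z relative to plate mean and SD of compound and empty wells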).
A short description of assay [11]: liver-stage malaria parasite growth inhibition, primary screen, cell-based, HepG2, luciferase luminescence, HepG2 viability (AID 624349; in the data active = parasite load remaining mostly below about 12%, no sharp cut-off; inactive = mostly above about 10%;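 also: 100% = mean of DMSO negative control wells on the same plate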). Particulars: P. berghei liver stage in HepG2, luciferase luminescence, concentration not given here; parasite load remaining: stronger effect = lower value; viability: measured here: HepG2 viability without parasites.
The nature of assay [12]: phospholipid biosynthesis inhibitors in animal cells, primary screen, cell-based, LOPAC library, screen 4 (AID 1347384; call rule not given here). The note with it: phospholipid biosynthesis inhibition screen, at 10 µM.
Assay [13] concerns Hepatitis C virus NS3 helicase. The assay can be described thus: HCV NS3 helicase inhibitors, primary screen, biochemical, fluorescence polarization, LOPAC1280 library (AID 687035; in the data active = inhibition above about 37%). The note with it: Purified HCV NS3 helicase, Cy5-dT15 ssDNA binding fluorescence polarization; stronger effect = higher value; concentration not given here. (Fluorescence polarisation rises when a labelled molecule tumbles more slowly, as on binding a larger partner.)

The nature of assay [14]: Cy5 fluorescence quenching or enhancement artefacts, artefact control for HCV NS3 helicase inhibitor project, biochemical, LOPAC1280 (AID 687037; call rule not given here). Particulars: Cy5-DNA-NS3h complex fluorescence interference counterscreen. A general note: A counterscreen serves to expose hits that act by an unwanted route or on another target.
The nature of assay [15]: viability rescue of complex I mutant cybrids, primary screen, cell-based, galactose medium, ATP luminescence (AID 1645843;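 active = z-score of at least 1.8 in each of two replicates, scored against plate mean and spread of sample wells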;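 also: positive z means more ATP and so rescue of galactose-driven cybrid death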). Particulars: complex I mutant cybrid cells, 72 h, stronger effect = higher value.
The mark [16] stands for this setting: stronger effect = lower value, cell number ratio, induced over uninduced.
Setting [17] is: measured here: relative caspase fold change +Dox/-Dox.
Setting [18] is: measured here: total cells with miR-34 induction, stronger effect = lower value.
The mark [19] stands for this setting: measured here: total cells without miR-34 induction.
The mark [20] stands for this setting: MELAS cybrid survival, CellTiter-Glo 48 h, stronger effect = higher value.
The mark [21] stands for this setting: Rieske KO mouse fibroblast survival, CellTiter-Glo 72 h.

Structures are written as SMILES. Values joined by “and” are separate entries in the source; they are usually repeats but may differ in a detail not shown here. Equal values may be shown once. Active and inactive are the calls of the source.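 The calls were made as follows, unless noted: active = compounds whose cell count with miR-34 switched on is under 0.7 times the count with it off; inactive = the rest.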

Turning to `Nc1c(CC(=O)O)cccc1C(=O)c1ccc(Br)cc1`, the nuclear beta-catenin stimulation in [1] (at 10 µM) is -0.1% (inactive); in assay [1] (stimulation, at 2 µM), 0.4%. Besides, the insulin secretion stimulation in [2] was 1.4% (inactive). In assay [3], the viability decrease was 52.4% (active). For the same molecule, the tube area decrease in [4] was -4.7% (inactive). Moreover, the GLP1 secretion stimulation in assay [5] is 0.3% (inactive). Also, the inhibition of viability in assay [6] is -13.5% (inactive). The viability decrease (inhibition) was 37.9% (inactive) in assay [7] and 82.5% (active) in [8]. The fold change in assay [9] (setting [16]) was 0.937 (inactive); in assay [9] (setting [17]) it was 1.05. For the same molecule, the cell count in assay [9] (setting [18]) was found to be 8540; in assay [9] (setting [19]), 9120. In addition, the z-score was -0.257 (inactive) in [10] (setting [20]) and -0.191 in assay [10] (setting [21]).

For the molecule `CC(C=CC=C(C)C=CC1=C(C)CCCC1(C)C)=CC=CC=C(C)C=CC=C(C)C=CC1=C(C)CCCC1(C)C`, the nuclear beta-catenin stimulation in assay [1] (at 10 µM) is 1.5% (inactive); in assay [1] (stimulation, at 2 µM), 1.5%. Moreover, in [2], the insulin secretion stimulation is 3.2% (inactive). In assay [3], the viability decrease is -39.2% (inactive). Also, the tube area decrease in [4] is 5.4% (inactive). In addition, the GLP1 secretion stimulation in assay [5] was 5.7% (inactive). Also, the inhibition of viability in assay [6] was 1.37% (inactive). The viability decrease (inhibition) in [7] is 19.1% (inactive); in assay [8], 3.2% (inactive). Moreover, the results for the fold change in assay [9] (setting [16]) and in [9] (setting [17]) were 0.877 (inactive) and 0.984, respectively. Also, the cell count in [9] (setting [18]) amounted to 7760; in [9] (setting [19]), 8840. For the same molecule, the values for the z-score in [10] (setting [20]) and in assay [10] (setting [21]) were -0.304 (inactive) and 0.553, respectively.

A word on the viability: it is a read-out of living cells in per cent, often relative to untreated cells. Consider `CC(=O)Oc1cc(C(F)(F)F)ccc1C(=O)O`, for which the parasite load remaining in assay [11] was 140% (inactive) and 78.8% (inactive). The viability in assay [11] was 117% and 74.8%. Besides, the nuclear beta-catenin stimulation in assay [1] (at 10 µM) is -0.6% (inactive); in [1] (stimulation, at 2 µM), -0.8%. Further, in assay [2], the insulin secretion stimulation was 2.8% (inactive). Also, the viability decrease in assay [3] was -12.2% (inactive). In addition, in assay [4], the tube area decrease is -1.7% (inactive). Besides, the GLP1 secretion stimulation in assay [5] is -6.4% (inactive). The inhibition of viability in assay [6] was 16.4% (inactive). The viability decrease (inhibition) in [7] is 8.4% (inactive); in assay [8], 5.4% (inactive). For the same molecule, the fold change in assay [9] (setting [16]) is 0.83 (inactive) and 0.986 (inactive); in [9] (setting [17]) it was 1.45 and 0.716. For the same molecule, the cell count was 8780 and 8310 in assay [9] (setting [18]); 10600 and 8430 in assay [9] (setting [19]). For the same molecule, the result in assay [12] was inactive. Moreover, the z-score in assay [10] (setting [20]) was -0.0694 (inactive) and 0.0403 (inactive); in assay [10] (setting [21]) it was -0.153 and -0.0623.

What is called inhibition is the relative decrease from the control value, in per cent. As for `Cc1nc2c([nH]1)c(=O)n(C)c(=O)n2Cc1ccco1`, the parasite load remaining in [11] was 89.1% (inactive). In addition, the viability in [11] was 184%. In addition, the inhibition in assay [13] was -1% (inactive). The fluorescence ratio (interference) in assay [14] is 1 (inactive). Besides, the nuclear beta-catenin stimulation in [1] (at 10 µM) was -1.1% (inactive); in assay [1] (stimulation, at 2 µM), -0.9%. Further, the insulin secretion stimulation in assay [2] was 5.4% (inactive). In addition, the viability decrease in assay [3] is 4.7% (inactive). For the same molecule, the tube area decrease in assay [4] is -13.8% (inactive). The GLP1 secretion stimulation in assay [5] was 2.9% (inactive). Besides, the inhibition of viability in assay [6] was 4.7% (inactive). Moreover, the results for the viability decrease (inhibition) in assay [7] and in assay [8] were 11.9% (inactive) and 11.1% (inactive), respectively. The fold change was 0.936 (inactive) and 0.904 (inactive) in assay [9] (setting [16]); 1.31 and 1.1 in assay [9] (setting [17]). Moreover, the cell count is 10100 and 8410 in assay [9] (setting [18]); 10800 and 9310 in assay [9] (setting [19]). Moreover, the molecule was called inactive in assay [12]. For the same molecule, the z-score was 0.342 (inactive) in assay [10] (setting [20]); -0.476 in [10] (setting [21]); 0.455 (inactive) and 1.9 (inactive) in assay [15].
